Article PMC4336329 (PLoS ONE, 2015)
Screen size: about 310,000 compounds; about 14,000 (4.5%) showed an effect of 50% or more. Effects have a minus sign here. The sample holds strong results, similar compounds and a random draw of the others, so the mix is not that of the screen.

The compounds below were run against human ether-à-go-go-related gene (hERG) potassium channel (human, UniProt Q12809) (assay: primary screen, population patch clamp on CHO cells stably expressing hERG; higher = less effect of the substance).
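Note: peak tail current of the secondary pulse compared with the same well before compound.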

Sequence of human ether-à-go-go-related gene (hERG) potassium channel (Q12809 whole entry, looked up): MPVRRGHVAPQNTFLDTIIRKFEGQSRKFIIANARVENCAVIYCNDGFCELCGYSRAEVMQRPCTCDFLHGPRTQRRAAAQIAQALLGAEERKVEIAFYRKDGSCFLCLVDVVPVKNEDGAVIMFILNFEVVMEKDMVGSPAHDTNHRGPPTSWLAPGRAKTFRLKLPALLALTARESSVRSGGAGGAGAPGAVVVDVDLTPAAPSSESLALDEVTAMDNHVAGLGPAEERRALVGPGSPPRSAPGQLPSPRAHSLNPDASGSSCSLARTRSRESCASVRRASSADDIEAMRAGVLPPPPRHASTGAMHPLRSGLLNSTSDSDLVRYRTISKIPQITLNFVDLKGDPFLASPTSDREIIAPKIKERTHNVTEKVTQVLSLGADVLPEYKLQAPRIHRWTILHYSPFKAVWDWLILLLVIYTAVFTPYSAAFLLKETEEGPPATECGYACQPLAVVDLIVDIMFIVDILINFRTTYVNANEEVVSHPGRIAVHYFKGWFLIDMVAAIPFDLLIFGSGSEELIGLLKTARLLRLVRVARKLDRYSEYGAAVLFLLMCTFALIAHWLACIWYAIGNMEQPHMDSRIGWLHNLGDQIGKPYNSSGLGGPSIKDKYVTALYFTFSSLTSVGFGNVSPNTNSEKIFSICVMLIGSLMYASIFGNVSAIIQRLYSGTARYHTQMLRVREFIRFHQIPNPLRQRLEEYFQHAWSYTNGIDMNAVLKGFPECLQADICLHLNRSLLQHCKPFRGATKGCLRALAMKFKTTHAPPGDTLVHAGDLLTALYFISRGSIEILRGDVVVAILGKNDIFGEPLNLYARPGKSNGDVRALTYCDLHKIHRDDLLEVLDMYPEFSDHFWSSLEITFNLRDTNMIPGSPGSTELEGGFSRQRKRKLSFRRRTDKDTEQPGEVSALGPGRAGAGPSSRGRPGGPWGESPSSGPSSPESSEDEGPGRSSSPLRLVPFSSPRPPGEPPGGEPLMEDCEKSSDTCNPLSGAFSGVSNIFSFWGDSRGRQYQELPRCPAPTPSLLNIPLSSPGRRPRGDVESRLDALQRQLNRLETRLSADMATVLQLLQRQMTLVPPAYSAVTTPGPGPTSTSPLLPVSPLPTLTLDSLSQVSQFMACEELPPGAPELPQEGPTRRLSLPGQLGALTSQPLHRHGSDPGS

| Compound | hERG current change (%, negative = inhibition) at 10uM [%] |
| --- | --- |
| Cc1ccc(NC(=O)N2CCN(C(=O)c3ccco3)CC2)cc1Cl | -2.38 |
| Cc1ccccc1NC(=O)CSc1nc(N)c(C#N)c(-c2cccs2)c1C#N | 6 |
| CCOC(=O)C1(CCCc2ccccc2)CCN(C(=O)c2cncs2)CC1 | -55 |
| O=C(O)CN1C(=O)/C(=C2\SC(=S)N(C(Cc3ccccc3)C(=O)O)C2=O)c2ccccc21 (stereo not shown) | 2.15 |
| O=C(O)CSc1ncnc2sc(-c3ccccc3)cc12 | 23.6 |
| CN(c1ccccc1)C(c1ccc(F)cc1)c1nnnn1CC1CCCO1.Cl (stereo not shown) | -14.1 |
| Cc1cc(SCC(=O)NCCN2C(=O)CSC2=O)nc2c(C)cccc12 | 0.207 |
| CCN(CC)C(=O)c1sc(NC(=O)Cc2cccs2)c(C#N)c1C | -6.24 |
| CN(/N=C/c1ccc(C(C)(C)C)cc1)C1=NCCN1 | -71.6 |
| Cc1ccc(/C=N/NC(=O)c2ccco2)s1 | -2.98 |
| CC(=O)c1ccc(N2CCN(C(=O)c3cc(-c4ccncc4)nc4ccc(Br)cc34)CC2)cc1 | -42 |
| Cc1cccc(NC(=O)Cn2cccc2)c1 | -5.5 |
| CCOC(=O)c1c(NC(=O)c2ccco2)sc2c1CCCC2 | 4.29 |
| COc1cccc(CN2CCN(C3CCOCC3)CC2CCO)c1 (stereo not shown) | 0.171 |
| Cc1ccc(C)c(NC(=O)CN(C)C(=O)c2ccc(-n3cncn3)c([N+](=O)[O-])c2)c1 | -26.7 |
| O=C1C=C(c2ccc3[nH]ccc3c2)CCC1 | 16.3 |

| Compound | hERG current change (%, negative = inhibition) at 10uM [%] |
| --- | --- |
| COc1ccccc1C(=O)Nc1ccnn1C1CCN(C(=O)c2cnsn2)CC1 | -62.2 |
| COc1ccc(/C=C/c2cc(-c3ccc(C)cc3)o[n+]2C)cc1.F[B-](F)(F)F | -77.1 |
| CN(C)CCCNc1ncnc2scc(-c3ccccc3)c12.O=C(O)C(=O)O | -27.9 |
| CCN(CC)S(=O)(=O)c1cc(C(=O)Nc2cc(C)on2)c(Cl)cc1Cl | 12.3 |
| Cc1cc(C)c(C)c(S(=O)(=O)N2CCC(C(=O)NCC(c3ccccc3)N(C)C)CC2)c1C (stereo not shown) | -48.9 |
| Cc1ccc(OCCCNCCO)c(Br)c1.O=C(O)C(=O)O | -10.5 |
| Brc1ccc(-[n+]2c(-c3ccccc3)cc(-c3ccccc3)cc2-c2ccccc2)cc1.[O-][Cl+3]([O-])([O-])[O-] | -73.8 |
| O=C(CC1N=C2c3ccccc3N=C(SCc3ccc(Cl)cc3)N2C1=O)NCc1ccco1 (stereo not shown) | -75.3 |
| O=S1(=O)CC2SC(=S)N(c3ccccc3)C2C1 (stereo not shown) | 7.98 |
| CC1=C(C(=O)OCc2ccccc2)C(c2ccc(C#N)cc2)NC(=O)N1CCCC(=O)O (stereo not shown) | 10.9 |
| Cc1ccc(S(=O)(=O)N2CCN(C(=O)c3ccc(-n4cncn4)c([N+](=O)[O-])c3)CC2)cc1 | -52.5 |
| COc1cc2nc(CN3CCN(S(=O)(=O)c4ccc(C)c(C)c4)CC3)[nH]c(=O)c2cc1OC | -16.8 |
| C=CCSc1nnc(CNC(=O)c2ccccc2C)n1C(C)C | 5.68 |
| CC(C)Oc1ccccc1C1Nc2ccccc2C(=O)N1c1ccc2c(c1)OCCO2 (stereo not shown) | 3.43 |
| CN1CCN(c2nc(NCCOC34CC5CC(CC(C5)C3)C4)nc(OCC(F)(F)F)n2)CC1 | -60.8 |
